Laboratory results published in PubChem BioAssay AID1159580 (chemical genetic matrix, 2015).
Screen size: about 5,500 compounds; about 2,000 (36%) were called active. Roughly 18% stayed inconclusive and do not appear here. Cut-off read from the data, not from the text of the source: active = normalized growth mostly below about 0.91 (no sharp cut-off); inconclusive = no clear call, values can overlap the other calls; inactive = mostly above about 0.92. The list shows a part of the results.

Assay: chemical genetic growth profiling, strain panel (AID 1159580);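 note: tested at 20 µM; growth read once vehicle control cultures reached saturation at 30 °C; 1 = growth at the plate median or of vehicle wells; lower values mean less growth of the strain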
Settings: S. cerevisiae deletion strains, growth OD

Measured: normalized growth

CCOc1ccc2c(c1)C(C)=CC(C)(C)N2
inactive: locus YAL013W, strain DEP1, hits give low values 0.99 | locus YAL021C, strain ccr4, hits give low values 0.99 | locus YAL026C, strain drs2, hits give low values 0.983 | locus YAL030W, strain snc1, hits give low values 0.996 | locus YBL061C, strain skt5, hits give low values 0.988 | locus YBR009C, strain hhf1, hits give low values 0.996 | locus YBR021W, strain FUR4, hits give low values 0.983 | locus YBR023C, strain chs3, hits give low values 0.994 | locus YBR171W, strain sec66, hits give low values 0.982 | locus YBR229C, strain ROT2, hits give low values 0.986 | locus YBR231C, strain swc5, hits give low values 0.991 | locus YBR279W, strain paf1, hits give low values 0.99 | locus YCL011C, strain gbp2, hits give low values 0.989 | locus YCL016C, strain dcc1, hits give low values 0.995 | locus YCL029C, strain bik1, hits give low values 0.959 | locus YCL061C, strain MRC1, hits give low values 0.994 | locus YCL069W, strain vba3, hits give low values 0.987 | locus YCR088W, strain abp1, hits give low values 0.983 | locus YDL005C, strain med2, hits give low values 0.974 | locus YDL035C, strain GPR1, hits give low values 1.01 | locus YDL040C, strain nat1, hits give low values 0.987 | locus YDL074C, strain BRE1, hits give low values 0.973 | locus YDL101C, strain DUN1, hits give low values 0.976 | locus YDL134C, strain PPH21, hits give low values 0.983 | locus YDL185W, strain tfp1, hits give low values 0.977 | locus YDL192W, strain arf1, hits give low values 0.984 | locus YDR001C, strain nth1, hits give low values 0.986 | locus YDR069C, strain doa4, hits give low values 0.995 | locus YDR101C, strain arx1, hits give low values 0.984 | locus YDR137W, strain rgp1, hits give low values 1.01 | locus YDR150W, strain NUM1, hits give low values 0.993 | locus YDR159W, strain sac3, hits give low values 0.989 | locus YDR162C, strain NBP2, hits give low values 0.99 | locus YDR195W, strain ref2 0.98 | locus YDR297W, strain sur2, hits give low values 0.989 | locus YDR318W, strain mcm21, hits give low values 0.987 | locus YDR334W, strain swr1, hits give low values 0.975 | locus YDR335W, strain msn5, hits give low values 0.995 | locus YDR388W, hits give low values 0.984 | locus YDR392W, strain spt3, hits give low values 0.95 | locus YDR502C, strain sam2, hits give low values 0.993 | locus YEL003W, strain gim4, hits give low values 0.992 | locus YEL037C, strain rad23, hits give low values 0.984 | locus YEL061C, strain CIN8 (second series), hits give low values 0.99 | locus YEL061C, strain CIN8, hits give low values 0.997 | locus YER015W, strain faa2, hits give low values 0.99 | locus YER016W, strain bim1, hits give low values 0.999 | locus YER110C, hits give low values 0.979 | locus YER111C, strain swi4, hits give low values 0.982 | locus YER155C, strain BEM2 (second series), hits give low values 0.98 | locus YER155C, strain BEM2, hits give low values 0.989 | locus YER167W, strain BCK2, hits give low values 1 | locus YFR010W, strain ubp6, hits give low values 0.977 | locus YGL078C, strain dbp3, hits give low values 0.991 | locus YGL086W, strain mad1, hits give low values 1 | locus YGL167C, strain pmr1, hits give low values 0.978 | locus YGL173C, strain kem1, hits give low values 0.98 | locus YGL227W, strain vid30, hits give low values 0.98 | locus YGL240W, strain doc1, hits give low values 0.985 | locus YGL248W, strain PDE1, hits give low values 0.985 | locus YGL253W, strain hxk2, hits give low values 0.984 | locus YGR078C, strain PAC10, hits give low values 0.981 | locus YGR135W, strain pre9, hits give low values 0.974 | locus YGR229C, strain SMI1, hits give low values 1.01 | locus YGR252W, strain gcn5, hits give low values 1.07 | locus YHR013C, strain ard1, hits give low values 0.977 | locus YHR027C, strain rpn1, hits give low values 0.979 | locus YHR030C, strain SLT2, hits give low values 0.994 | locus YHR079C, strain IRE1 (second series), hits give low values 0.975 | locus YHR094C, strain hxt1, hits give low values 0.988 | locus YHR129C, strain ARP1, hits give low values 0.987 | locus YHR142W, strain chs7, hits give low values 0.98 | locus YHR200W, strain rpn10, hits give low values 0.978 | locus YIL066C, strain RNR3, hits give low values 0.974 | locus YIL073C, strain SPO22, hits give low values 0.981 | locus YIL125W, strain kgd1, hits give low values 0.998 | locus YIR030C, strain dcg1, hits give low values 0.981 | locus YJL092W, strain hpr5, hits give low values 0.986 | locus YJL095W, strain BCK1 (second series), hits give low values 0.99 | locus YJL095W, strain BCK1, hits give low values 0.971 | locus YJL115W, strain asf1, hits give low values 0.984 | locus YJL129C, strain trk1, hits give low values 0.996 | locus YJL134W, strain LCB3, hits give low values 0.994 | locus YJL154C, strain vps35, hits give low values 0.98 | locus YJL164C, strain tpk1, hits give low values 0.993 | locus YJL166W, strain qcr8, hits give low values 1 | locus YJL168C, strain set2, hits give low values 0.984 | locus YJL187C, strain SWE1 (second series), hits give low values 0.964 | locus YJL187C, strain SWE1, hits give low values 0.988
